Growth data for 37 molecules are collected here from PubChem BioAssay (NCI).

Compounds without any hit were thinned out: in the full panel of roughly 83,000, 20% have a hit.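 Percent growth is the endpoint: 0 to 100 indicates growth inhibition (40 means 60% inhibition), 0 means no net growth, and negative values indicate cell death.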 Activity calls are given as the source filed them. Rule for the calls: active = growth percent below 10; inactive = the rest.

The subject of one test is MDA-MB-435 melanoma. The test is described as follows: NCI-60 one-dose screen, 48 h (100 = growth as untreated, 0 = no growth, -100 = all killed). The following applies: 10 µM.
Consider `Cc1cc2c(c(O)c1Br)-c1ncoc1C(=O)[C@]1(C)CC[C@H](C(C)C)[C@H]21`, for which the growth was 5.72% (active).

For the molecule `O=C1Nc2ccc(Cl)cc2/C1=C/c1ccc(OCc2ccccn2)cc1`, the growth was 76.9% (inactive).

Turning to `O=c1[nH]c2ccccc2cc1CSc1ccc(Nc2nccc(-c3ccc4c(c3)OCO4)n2)cc1`, the growth is 93.6% (inactive).

Another test has as its system SW-620 colon. The description is as above. The following applies: 10 µM.
Consider `CN1C(=O)N(C)C2SC(N/N=C/C=C/c3ccccc3)=NC21` (stereo not given), for which the growth is 63.9% (inactive).

As for `Cc1ccc(NC(=O)c2ccc(-n3c(=O)[nH]c4ccccc4c3=O)cc2)cc1`, the growth was 113% (inactive).

Take `COc1cccc(/C=N/NC(=O)c2ccc3nc(-c4ccc(Cl)cc4)[nH]c3c2)c1O`: the growth was -77.1% (active).

As for `COc1ccc2[nH]c(=O)c(CSc3nccc(-c4ccc(Cl)cc4)n3)cc2c1`, the growth was 45.4% (inactive).

`COc1ccc2ncc(C#Cc3cncc(C(=O)Nc4ccc(CN5CCN(C)CC5)c(C(F)(F)F)c4)c3)n2n1`: the growth was -72.4% (active).

For `O=C(CS(=O)(=O)c1oc(-c2ccc(Cl)cc2)nc1S(=O)(=O)c1ccccc1)N1CCCC1`, the growth is -70.1% (active).

Take `CC1=N/C(=C\c2ccc(N(C)C)cc2)C(=O)N1CCc1ccc(S(N)(=O)=O)cc1`: the growth is 112% (inactive).

For `CCN1CCN(c2ccc(NC(=O)Nc3ccc(-c4cc(C(=O)NC(C)C)c5ncccc5n4)cc3)cc2C(F)(F)F)CC1`, the growth is -69.8% (active).

As to `O=C(c1ccc(Cl)cc1)C1[C@H](c2ccccc2Br)[C@@H](c2ccccc2)NC12C(=O)Nc1ccccc12` (stereo not given in full), the growth was 5.99% (active).

For the molecule `CN1CCN(c2ccc(Nc3nc(NCCCNC(=O)C4CCCCC4)c4sccc4n3)cc2)CC1`, the growth is 40% (inactive).

Take `CC1(c2ccccc2)NC(=O)N(CC(=O)Nc2ccc(C(=O)/C=C/c3ccc(Cl)cc3)cc2)C1=O` (stereo not given): the growth is -58.9% (active).

As for `CC(C)c1ccc(C(=O)Nc2sc3c(c2C(N)=O)CCC(=O)C3=O)cc1`, the growth was 105% (inactive).

Consider `O=c1c2ccccc2nc(COc2ccccc2)n1/N=C/c1ccc(N2CCOCC2)cc1`, for which the growth is 97.6% (inactive).

As for `CCN1CCN(Cc2ccc(NC(=O)c3cccc(-n4cc(-c5ccc(NC(C)=O)nc5)nn4)c3)cc2C(F)(F)F)CC1`, the growth is 109% (inactive).

For `CCOC(=O)C1NN(c2ccc(S(N)(=O)=O)cc2)c2nc3nc(-c4cccs4)cc(-c4cccs4)c3c(=O)n21` (stereo not given), the growth was 93.1% (inactive).

For `CN1CCN(c2ccc(C(=O)/C=C/c3cc(Br)ccc3F)cc2)CC1`, the growth is -25.7% (active).

For `CN(CCF)c1ccc(/C=C/C(=O)c2ccc(N)cc2O)cc1`, the growth is 90.3% (inactive).

As to `CC1(C)CC[C@]2(C(=O)O)CC[C@]3(C)C(=CC[C@@H]4[C@@]5(C)C/C(=C/c6ccncc6)[C@H](O)C(C)(C)[C@@H]5CC[C@]43C)[C@@H]2C1`, the growth was 34.6% (inactive).

As for `CN(C)c1cccc2c(S(=O)(=O)Nc3cccc(-c4csc(NC(=O)CCCCCN5CCN(c6cc7c(cc6F)C(=O)N(C6CCC(=O)NC6=O)C7=O)CC5)n4)c3)cccc12` (stereo not given), the growth was 98.6% (inactive).

For the molecule `O=C(CSc1nnc(-c2ccc3nc(-c4ccccc4)[nH]c3c2)o1)Nc1ccc(Br)cc1`, the growth was 2.94% (active).

Turning to `CCNCCCn1c2c(c3cc(OC)c(OC)cc3c1=O)C(=O)c1cc3c(nc1-2)OCO3`, the growth is 38.7% (inactive).

`Cn1c(O)c(N=Nc2nc(-c3cc4ccccc4oc3=O)cs2)c2cc(Br)ccc21`: the growth is 99.8% (inactive).

As for `Clc1ccc(/C=N/Nc2ncnc3sc4c(c23)CCN(Cc2ccccc2)C4)cc1`, the growth is -74% (active).

On to `Cc1ccc(CSc2nc(-c3ccc(F)cc3)c(C#N)c(=O)[nH]2)cc1`, for which the growth was 102% (inactive).

For `COc1csc(/C=N/NC(=O)c2[nH]c3ccc(Br)cc3c2-c2ccccc2)c1`, the growth is 17.9% (inactive).

Regarding `CCOC(=O)N/C(=C1/OCCN1C)[P+](c1ccccc1)(c1ccccc1)c1ccccc1`, the growth was 89.1% (inactive).

As for `COc1ccc(/C=C/C(=O)c2ccc(S(=O)(=O)NCCNc3nc(Nc4ccc(F)cc4)nc(N(C)C)n3)cc2)cc1`, the growth is 26.4% (inactive).

As for `N#Cc1c(NC(=O)c2ccc(C(F)(F)F)c(Cl)c2)sc2c1CCC(=O)C2`, the growth was -56.8% (active).

For the molecule `O/N=C(\CSc1nnc(-c2c[nH]c3ccccc23)n1-c1ccccc1)c1ccc(Cl)cc1`, the growth was -37% (active).

For `CN1CCCN(Cc2ccc(C(=O)Nc3cccc(Nc4ccc5c(O)cccc5n4)c3)cc2C(F)(F)F)CC1`, the growth was -92.7% (active).

Turning to `O=c1[nH]c2ccccc2cc1CSc1ccc(Nc2nccc(-c3ccc(C(F)(F)F)cc3)n2)cc1`, the growth was 31% (inactive).

Turning to `O=c1cc(-c2ccccc2)oc2cc(OCCCCNCc3ccccc3)cc(O)c12`, the growth is -39.1% (active).

Regarding `COc1ccccc1[C@H]1C(C(=O)c2ccc(Cl)cc2)C2(N[C@@H]1c1ccccc1)C(=O)Nc1ccc(Cl)cc12` (stereo not given in full), the growth is 6.3% (active).

As for `N#Cc1c(Cl)nc(SCc2ccc(F)cc2)nc1-c1ccc(F)cc1`, the growth was 98.6% (inactive).

With `Cc1cc2c(c(O)c1Br)-c1ncoc1C(=O)[C@]1(C)CC[C@H](C(C)C)[C@H]21`, the growth is 22.8% (inactive).

Regarding `O=C1Nc2ccc(Cl)cc2/C1=C/c1ccc(OCc2ccccn2)cc1`, the growth was 47.5% (inactive).

On to `O=c1[nH]c2ccccc2cc1CSc1ccc(Nc2nccc(-c3ccc4c(c3)OCO4)n2)cc1`, for which the growth is 80.6% (inactive).
